# Results from the supplement of paper PMC10515830.
# Structures can show the parent of a compound that is named as a salt.
# Experiments:
# Conditions in all cases: 10 µM; exposure time 6 h
# [1] = system: Danio rerio larvae (5 dpf); assay: difference in excitability vs DMSO (percentage points); higher = more excitable than DMSO
# In short: (§1)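 Wild-type zebrafish larvae at 5 dpf were kept in 96-well plates and exposed for 6 h to 100 µL egg water holding library compound at a final concentration of 10 µM. From 3 h into exposure, the plates were held at 28.5 ℃ and photographed every 6 s through a 3-h programme of moving lines and 100 ms, 400Hz tones. Each behaviour was scored by Z-LaP Tracker, a DeepLabCut model, and averaged over 48 larvae per compound. Every value gives the compound mean minus the vehicle control mean, in percentage points.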
# [2] = system: Danio rerio larvae (5 dpf); assay: difference in startle response vs DMSO (percentage points); higher = stronger startle than DMSO
# In short: as §1
# [3] = system: Danio rerio larvae (5 dpf); assay: difference in activity during first hour vs DMSO (percentage points); higher = more activity than DMSO
# In short: as §1
# [4] = system: Danio rerio larvae (5 dpf); assay: difference in habituation to acoustic stimuli vs DMSO (percentage points); higher = more habituation than DMSO
# In short: as §1
# [5] = system: Danio rerio larvae (5 dpf); assay: difference in combined optomotor response to red, green and blue moving lines vs DMSO (percentage points); higher = stronger optomotor response than DMSO
# In short: as §1
SMILES,difference in excitability [1],difference in startle response [2],difference in activity during first hour [3],difference in habituation to acoustic stimuli [4],difference [5]
C#C[C@]1(O)CC[C@H]2[C@@H]3CCc4cc(OC)ccc4[C@H]3CC[C@@]21C [Mestranol],23,-9.55,-22.7,1.6,-16.5
CC(C)(C)NC[C@H](O)COc1nsnc1N1CCOCC1 [Timolol (maleate)],6.66,-3.72,0.276,-0.906,6.47
CC(C)[N+](C)(CCOC(=O)C1c2ccccc2Oc2ccccc21)C(C)C [Propantheline (bromide)],4.4,5.21,4.15,4.81,5.08
CC(=O)N(CC(O)CO)c1c(I)c(C(=O)NCC(O)CO)c(I)c(C(=O)NCC(O)CO)c1I (stereo not given) [Iohexol],1.55,0.754,5.28,-1.14,-0.849
O=C(C1CCCCC1)N1CC(=O)N2CCc3ccccc3C2C1 (stereo not given) [Praziquantel],27.3,13.2,-17.7,11,10.4
CCN[C@H]1C[C@H](C)S(=O)(=O)c2sc(S(N)(=O)=O)cc21 [Dorzolamide (hydrochloride)],-4.82,-3.95,4.07,2.29,3.26
CCCCC1=NC2(CCCC2)C(=O)N1Cc1ccc(-c2ccccc2-c2nnn[nH]2)cc1 [Irbesartan],5.86,-3.98,6.09,-4.93,5.61
CN(C)CCC[C@@]1(c2ccc(F)cc2)OCc2cc(C#N)ccc21 [Escitalopram],12.5,-1.37,-18.9,1.61,1.8
CN(C)CCc1c[nH]c2ccc(Cn3cncn3)cc12 [Rizatriptan (benzoate salt)],9.6,-1.93,6.28,2.81,7.91
NCCCC(N)(C(=O)O)C(F)F (racemic) [DL-α-Difluoromethylornithine (hydrochloride hydrate)],-2.42,-3.99,10.2,2.49,2.05
CC1(C)NC(=O)N(c2ccc([N+](=O)[O-])c(C(F)(F)F)c2)C1=O [Nilutamide],3,-2.08,-12.2,3.08,-5.94
CC(=O)Oc1ccccc1C(=O)O [Aspirin],-1,2.44,2.02,1.42,2.52
CN1CCC[C@@H]1Cc1c[nH]c2ccc(CCS(=O)(=O)c3ccccc3)cc12 [Eletriptan],0.175,-8.65,6.02,-5.47,-0.217
CCCCCCCC/C=C\CCCCCCCC(=O)NCCO [Oleoyl Ethanolamide],3.95,1.17,2.47,-3.04,-0.503
C=C1/C(=C\C=C2/CCC[C@]3(C)[C@@H]([C@H](C)CCCC(C)(C)O)CC[C@@H]23)C[C@@H](O)C[C@@H]1O [Calcitriol],7.32,-3.08,-9.65,5.79,-3.39
CNCCC(Oc1ccc(C(F)(F)F)cc1)c1ccccc1 (stereo not given) [Fluoxetine (hydrochloride)],2.79,-8.12,-19.3,-5.89,-6.12
OC(Cn1cncn1)(Cn1cncn1)c1ccc(F)cc1F [Fluconazole],-1.01,-5.1,-3.04,-5.58,3.09
CC(C)(C)NCC(O)COc1cccc2c1CCC(=O)N2 (stereo not given) [Carteolol (hydrochloride)],4.97,-3.33,6.77,1.1,4.95
OC[C@H]1O[C@@H](O[C@@H]2[C@@H](CO)OC(O)(CO)[C@H]2O)[C@H](O)[C@@H](O)[C@H]1O (mixture of isomers) [Lactulose],2.43,-1.72,-2.1,-4.39,-4.94
CCCN1CCCC[C@H]1C(=O)Nc1c(C)cccc1C [(-)-Ropivacaine (hydrochloride hydrate)],-4.41,-2.15,7.62,-1.06,1.37
NS(=O)(=O)c1cc(C2(O)NC(=O)c3ccccc32)ccc1Cl (stereo not given) [Chlorthalidone],-10,0.0654,5.83,3.4,-3.83
COc1cccc2c1C(=O)c1c(O)c3c(c(O)c1C2=O)C[C@@](O)(C(=O)CO)C[C@@H]3O[C@H]1C[C@H](N)[C@H](O)[C@H](C)O1 [Doxorubicin (hydrochloride)],6.65,3.55,-7.11,6.05,-4.42
CCN[C@H]1CN(CCCOC)S(=O)(=O)c2sc(S(N)(=O)=O)cc21 [Brinzolamide],2.16,-4.77,-5.26,-5.35,1.28
